The values below come from PubChem BioAssay.

“And” between values parts separate entries of the source, which are not always exact repeats. Identical values can stand only once. The source made the active and inactive calls.

Assay [1] in a line: small molecules captured by biotinylated probe aFSTL3 – biochemical, small-molecule microarray, fluorescence 635/667, stem cell growth factor project, primary screen (AID 1064).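 Further: measures binding of the biotinylated anti-FSTL3 antibody to printed compounds.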 The following applies: higher = more signal.
A short description of assay [2]: binders from COS7 lysate, DM2A8 probe, primary screen, torsin A project, cell lysate, small-molecule microarray, fluorescence 635/667 (AID 1065). The following applies: higher = more signal, COS7 lysate expressing mutant human TOR1A.
Assay [3] can be described thus: small molecules captured by biotinylated probe aFGF2 – biochemical, small-molecule microarray, fluorescence 635/667, stem cell growth factor project, primary screen (AID 1067).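 Further: measures binding of biotinylated aFGF2 protein to printed compounds on slides; z-score merges feature fluorescence and signal-to-noise across triplicate slides.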 The following applies: higher = more signal.
A short description of assay [4]: small molecules captured by biotinylated probe aFGF10 – biochemical, small-molecule microarray, fluorescence 635/667, stem cell growth factor project, primary screen (AID 1071).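 Further: score merges 667 nm spot intensity and signal to noise from triplicate slides.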 Particulars: higher = more signal.
Assay [5] addresses Neurogenic locus notch homolog protein 2 (Homo sapiens) (UniProt Q04721). Description: small molecules binding Notch2 protein – biochemical, small-molecule microarray, 635 nm fluorescence, stem cell growth factors, primary screen (AID 1073). Particulars: higher = more signal.
Assay [6] deals with Pro-neuregulin-1, membrane-bound isoform (Homo sapiens) (UniProt Q02297). As to the kind of experiment: small molecules binding neuregulin-1 protein – biochemical, small-molecule microarray, fluorescence 635/667, psychiatric disease protein project, primary screen (AID 1075).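 Further: score combines 667 nm spot fluorescence with signal to noise.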 The following applies: NRG1 binding, 635 nm fluorescence, higher = more signal.
Pro-neuregulin-1, membrane-bound isoform (Homo sapiens), sequence (Q02297 whole entry, looked up, the tested form may be a part, canonical isoform): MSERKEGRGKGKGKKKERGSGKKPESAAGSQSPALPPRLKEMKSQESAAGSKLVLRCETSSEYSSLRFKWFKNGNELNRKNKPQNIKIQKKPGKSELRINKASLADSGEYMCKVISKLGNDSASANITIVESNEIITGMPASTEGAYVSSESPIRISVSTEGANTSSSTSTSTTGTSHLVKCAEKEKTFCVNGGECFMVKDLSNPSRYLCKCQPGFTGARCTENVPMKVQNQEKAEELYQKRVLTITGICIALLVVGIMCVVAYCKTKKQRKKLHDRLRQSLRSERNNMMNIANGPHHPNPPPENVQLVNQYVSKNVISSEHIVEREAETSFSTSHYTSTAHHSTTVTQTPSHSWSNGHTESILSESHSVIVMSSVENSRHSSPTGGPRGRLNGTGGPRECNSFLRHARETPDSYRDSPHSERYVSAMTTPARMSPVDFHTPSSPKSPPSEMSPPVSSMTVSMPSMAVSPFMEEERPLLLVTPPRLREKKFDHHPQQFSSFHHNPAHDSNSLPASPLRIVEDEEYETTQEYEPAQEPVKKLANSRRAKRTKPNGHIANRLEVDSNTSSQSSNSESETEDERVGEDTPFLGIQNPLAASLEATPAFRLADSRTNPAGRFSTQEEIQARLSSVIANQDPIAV
Assay [7] has as its system Neuregulin-1 EGF-like domain. Description: small molecules binding NRG1 EGF domain – biochemical, small-molecule microarray, 635 nm fluorescence, primary screen (AID 1081).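 Further: binding of the protein to compounds printed on small-molecule microarray slides.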 Particulars: higher = more signal.
Assay [8] in a line: FRG1 expression reporter modulators in myotubes – cell-based, C2C12 myotubes, firefly/Renilla luciferase, luminescence, FRG1 inhibition for FSHD, primary screen (AID 1084). The following applies: FRG1 promoter luciferase, higher = more signal, called active from +8 up or from −8 down.
Assay [9] can be described thus: small molecules captured by biotinylated probe aFST – biochemical, small-molecule microarray, fluorescence 635/667, stem cell growth factor project, primary screen (AID 1086).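 Further: score merges 667 nm fluorescence with signal-to-noise of each printed compound spot.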 The following applies: higher = more signal.
A short description of assay [10]: binders of probe aHhip on microarray, primary screen, stem cell growth factor project, biochemical, small-molecule microarray, fluorescence 635/667 (AID 1087).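 Further: score merges spot fluorescence at 667nm with spot signal to noise ratio.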 The following applies: higher = more signal.
For assay [11], the system named is PRMT1 (protein arginine N-methyltransferase 1). Description: small molecules binding arginine methyltransferase PRMT1 – biochemical, small-molecule microarray, 635 nm fluorescence, primary screen (AID 1088).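 Further: binding of Prmt1 protein to compounds spotted on small-molecule microarray slides.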 Particulars: higher = more signal.
Assay [12] is described as follows: growth effects on S. cerevisiae YJM789 – YJM789 clinical isolate, OD600, 24 h, basal, primary screen (AID 1089).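 Further: growth of clinical yeast isolate S. cerevisiae YJM 789 seeded 1000 cells per well; test concentration not given here.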 The following applies: higher = more signal, called active from +8 up or from −8 down.
Assay [13] is described as follows: S. pombe growth modifiers, basal conditions – strain 972, OD600, 24 h, no modulator, primary screen (AID 1090).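 Further: basal condition with compound alone and no growth modifier present; test concentration not given here.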 Particulars: S. pombe 972 growth, higher = more signal, called active from +8 up or from −8 down.
Assay [14] in a line: budding yeast growth modifiers under rapamycin – strain BY4716, OD600, 96 h, primary screen (AID 1091). Further: test concentration not given here. The following applies: S. cerevisiae BY4716 + rapamycin, higher = more signal, called active from +8 up or from −8 down.
Assay [15] concerns the target Torsin-1A-interacting protein 2 (Homo sapiens) (UniProt Q8NFQ8). As to the kind of experiment: small molecules binding lysate-expressed LULL1 – cell lysate, human LULL1 lysate, 635/667 nm fluorescence, primary screen (AID 1092).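 Further: probe is lysate of COS7 cells overexpressing human LULL1; score merges per-feature 667 nm fluorescence with signal-to-noise.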 Particulars: small-molecule microarray, hLULL1 lysate binding, 635 nm fluorescence; higher = more signal.
The nature of assay [16]: optical density change of DRC41 E. coli – strain DRC41, OD650, 24 h, E. coli filamentation project, primary screen (AID 1093).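 Further: MC1000 strain lacking acrAB efflux and sulA so SOS filamentation is blocked; test concentration not given here.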 The following applies: E. coli DRC41 growth, higher = more signal, called active from +8 up or from −8 down.
Assay [17] can be described thus: probe aLefty2 binding to arrayed compounds – biochemical, biotinylated probe, 635/667 nm fluorescence, primary screen (AID 1094).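 Further: score merges spot fluorescence near 667 nm with spot signal-to-noise ratio.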 Particulars: small-molecule microarray, higher = more signal.
Assay [18] deals with Noggin (protein binding on small-molecule microarray). Description: small molecules binding Noggin protein – biochemical, 635/667 nm fluorescence, primary screen (AID 1095).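 Further: score merges 667 nm feature fluorescence with signal to noise over triplicate slides.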 Particulars: 635 nm fluorescence, higher = more signal.
Assay [19] addresses Neurogenic locus notch homolog protein 3 (Homo sapiens) (UniProt Q9UM47). As to the kind of experiment: small molecules binding NOTCH3 protein – biochemical, 635/667 nm fluorescence, primary screen (AID 1096). Particulars: small-molecule microarray, 635 nm fluorescence, higher = more signal.
Assay [20] can be described thus: probe aEGFR binding to arrayed compounds – biochemical, biotinylated probe, 635/667 nm fluorescence, primary screen (AID 1097).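 Further: probe is a biotinylated anti-EGFR antibody binding compounds printed on slides; score combines fluorescence near 667 nm and signal to noise of each spot.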 Particulars: small-molecule microarray, higher = more signal.

Neurogenic locus notch homolog protein 2 (Homo sapiens), sequence (Q04721 whole entry, looked up, canonical isoform): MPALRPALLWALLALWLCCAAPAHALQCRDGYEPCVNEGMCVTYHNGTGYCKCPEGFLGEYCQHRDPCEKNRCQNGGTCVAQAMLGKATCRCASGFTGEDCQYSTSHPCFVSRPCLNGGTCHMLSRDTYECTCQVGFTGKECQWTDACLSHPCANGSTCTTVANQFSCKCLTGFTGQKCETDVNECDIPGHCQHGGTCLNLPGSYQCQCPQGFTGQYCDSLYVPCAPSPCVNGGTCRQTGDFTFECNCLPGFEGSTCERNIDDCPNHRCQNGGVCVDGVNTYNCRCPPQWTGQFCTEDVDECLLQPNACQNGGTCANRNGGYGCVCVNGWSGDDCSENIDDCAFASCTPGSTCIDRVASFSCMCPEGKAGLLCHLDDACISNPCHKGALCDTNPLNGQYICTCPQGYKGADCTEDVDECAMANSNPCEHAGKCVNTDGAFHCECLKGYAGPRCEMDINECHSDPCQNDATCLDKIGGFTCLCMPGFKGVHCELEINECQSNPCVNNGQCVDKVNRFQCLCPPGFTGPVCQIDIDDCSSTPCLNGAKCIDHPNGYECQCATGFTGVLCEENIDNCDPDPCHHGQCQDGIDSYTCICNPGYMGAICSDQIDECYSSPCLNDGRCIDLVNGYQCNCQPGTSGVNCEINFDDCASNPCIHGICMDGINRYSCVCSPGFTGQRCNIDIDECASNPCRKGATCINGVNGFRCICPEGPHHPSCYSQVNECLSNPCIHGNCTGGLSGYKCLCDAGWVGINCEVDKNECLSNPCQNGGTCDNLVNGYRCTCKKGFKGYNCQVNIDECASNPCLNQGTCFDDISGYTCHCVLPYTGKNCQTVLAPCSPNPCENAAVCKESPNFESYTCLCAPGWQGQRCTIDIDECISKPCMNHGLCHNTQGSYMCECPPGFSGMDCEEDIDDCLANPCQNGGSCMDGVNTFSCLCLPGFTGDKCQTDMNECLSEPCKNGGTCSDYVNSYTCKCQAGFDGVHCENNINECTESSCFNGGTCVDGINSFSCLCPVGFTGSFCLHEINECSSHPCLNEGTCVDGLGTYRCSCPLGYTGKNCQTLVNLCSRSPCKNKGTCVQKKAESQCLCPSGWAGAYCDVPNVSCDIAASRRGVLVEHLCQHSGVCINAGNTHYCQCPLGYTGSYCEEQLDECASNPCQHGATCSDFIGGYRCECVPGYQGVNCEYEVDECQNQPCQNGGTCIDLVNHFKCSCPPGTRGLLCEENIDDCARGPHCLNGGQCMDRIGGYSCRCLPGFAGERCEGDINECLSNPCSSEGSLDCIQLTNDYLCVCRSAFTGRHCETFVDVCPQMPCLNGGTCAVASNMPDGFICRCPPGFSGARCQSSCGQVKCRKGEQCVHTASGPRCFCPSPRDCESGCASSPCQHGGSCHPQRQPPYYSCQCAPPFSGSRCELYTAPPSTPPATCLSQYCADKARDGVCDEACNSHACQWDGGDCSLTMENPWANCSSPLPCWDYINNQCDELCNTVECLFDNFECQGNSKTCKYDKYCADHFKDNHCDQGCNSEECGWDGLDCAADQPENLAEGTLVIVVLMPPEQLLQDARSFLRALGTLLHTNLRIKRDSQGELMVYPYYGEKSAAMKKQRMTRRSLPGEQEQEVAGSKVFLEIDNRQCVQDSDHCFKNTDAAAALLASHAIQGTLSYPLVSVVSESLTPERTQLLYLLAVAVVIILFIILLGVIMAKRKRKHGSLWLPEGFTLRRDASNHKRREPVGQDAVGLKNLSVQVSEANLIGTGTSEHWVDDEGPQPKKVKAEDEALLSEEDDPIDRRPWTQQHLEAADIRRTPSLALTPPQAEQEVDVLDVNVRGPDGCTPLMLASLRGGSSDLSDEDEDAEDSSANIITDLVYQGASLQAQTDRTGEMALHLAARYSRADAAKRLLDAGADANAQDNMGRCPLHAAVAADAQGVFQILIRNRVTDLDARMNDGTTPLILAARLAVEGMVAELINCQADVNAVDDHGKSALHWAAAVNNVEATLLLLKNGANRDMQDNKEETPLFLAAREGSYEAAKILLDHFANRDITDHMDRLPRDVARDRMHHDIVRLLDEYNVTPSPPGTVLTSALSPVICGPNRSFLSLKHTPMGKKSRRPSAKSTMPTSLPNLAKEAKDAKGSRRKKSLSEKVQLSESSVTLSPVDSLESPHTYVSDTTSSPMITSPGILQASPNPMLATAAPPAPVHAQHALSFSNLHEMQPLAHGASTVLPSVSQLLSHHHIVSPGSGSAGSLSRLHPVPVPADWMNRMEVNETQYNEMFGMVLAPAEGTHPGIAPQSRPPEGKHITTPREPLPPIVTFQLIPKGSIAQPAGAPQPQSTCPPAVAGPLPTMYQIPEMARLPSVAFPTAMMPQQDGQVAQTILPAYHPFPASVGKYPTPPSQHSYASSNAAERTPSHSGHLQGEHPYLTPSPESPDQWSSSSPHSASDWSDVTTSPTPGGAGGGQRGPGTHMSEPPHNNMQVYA
Torsin-1A-interacting protein 2 (Homo sapiens), sequence (Q8NFQ8 whole entry, looked up): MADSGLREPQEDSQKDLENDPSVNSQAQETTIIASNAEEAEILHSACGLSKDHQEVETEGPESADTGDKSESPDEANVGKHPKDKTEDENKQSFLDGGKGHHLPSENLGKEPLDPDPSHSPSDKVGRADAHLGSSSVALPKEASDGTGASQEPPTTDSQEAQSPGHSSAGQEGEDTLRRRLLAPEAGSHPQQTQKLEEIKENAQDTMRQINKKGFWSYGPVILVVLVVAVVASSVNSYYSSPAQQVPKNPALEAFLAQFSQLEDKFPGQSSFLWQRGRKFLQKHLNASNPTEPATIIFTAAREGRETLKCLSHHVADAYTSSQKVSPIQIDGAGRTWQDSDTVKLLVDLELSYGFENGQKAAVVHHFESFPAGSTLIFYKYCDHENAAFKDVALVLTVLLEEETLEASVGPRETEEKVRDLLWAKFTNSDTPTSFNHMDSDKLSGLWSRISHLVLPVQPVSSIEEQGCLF

Consider `COC(=O)C1=C(C)N(Cc2ccccc2)C2=C(C(C)=O)C[C@@](O)(C(=O)OC)C(=O)N2[C@@H]1c1ccccc1`, for which the composite z-score in assay [1] was -0.335 and -0.244; in assay [2], 1.12 and -0.0954; in [3] it was -0.0005 and -0.118; in [4], 0.889 and 0.0839; in [5], 1.43 and 1.26; in [6], -0.119 and -0.159. In addition, the composite z-score in assay [7] is 1.05 and 0.439; in assay [9] it was 0.235 and 0.385; in assay [10], -0.0994 and 0.21; in assay [11], 1.55 and -0.0318; in assay [15] it was 1.68 and 0.258; in [17] it was -0.195 and -0.331. Further, the composite z-score is 0.364 and 0.0733 in assay [18]; 0.729 and -0.153 in [19]; 0.0069 and -0.158 in assay [20]. For the same compound, the z-score in assay [8] is -0.486 (inactive) and -0.75 (inactive); in [12], -0.762 (inactive) and -2.05 (inactive); in assay [13] it was -0.987 (inactive) and -1.63 (inactive); in assay [14], -1.32 (inactive) and -0.654 (inactive); in [16], 0.528 (inactive) and 0.524 (inactive).
Regarding `CCN1C(=O)[C@H]2[C@H]3[C@H](O)[C@H](O)CC(=NOC)[C@@H]3CC[C@H]2C1=O`, the composite z-score in [1] was 0.206; in assay [2] it was -0.604; in assay [3], -0.1; in assay [4], 0.369; in assay [5], -0.422; in assay [6] it was -0.319. For the same compound, the composite z-score in [7] was -0.817; in assay [9], -0.221; in [10], 0.0024; in [11] it was -1.1; in [15], -0.27; in assay [17] it was -0.0192. Also, the composite z-score in [18] was 0.178; in [19], -0.065; in assay [20], -0.0581. The z-score in [8] was -0.898 (inactive); in assay [12] it was -0.285 (inactive); in assay [13], -1.9 (inactive); in assay [14], -0.495 (inactive); in assay [16], 0.525 (inactive).
In the case of `CC(C)=CCCC(C)=CCON=C1C[C@@H](O)[C@@H](O)[C@@H]2[C@@H]3C(=O)N([C@@H](C)c4ccccc4)C(=O)[C@@H]3CC[C@H]12`, the composite z-score in assay [1] is -0.372; in assay [2], 0.384; in [3], -0.044; in assay [4] it was 0.573; in assay [5] it was 0.744; in assay [6] it was 1.13. In addition, the composite z-score in assay [7] is 0.751; in [9], 0.503; in assay [10], 0.0627; in assay [11], 1.13; in [15], 2.28; in assay [17] it was -0.0991. Further, the results for the composite z-score in assay [18], in [19] and in assay [20] were 0.454, 0.492 and -0.162, respectively. For the same compound, the z-score in [8] is -0.763 (inactive); in [12], -1.23 (inactive); in assay [13] it was -0.846 (inactive); in assay [14] it was -0.989 (inactive); in [16], -1.39 (inactive).
`CCOC(=O)NN=C1C[C@@H](O)[C@@H](O)[C@@H]2[C@@H]3C(=O)N(Cc4ccc5c(c4)OCO5)C(=O)[C@@H]3CC[C@@H]12`: the composite z-score was -0.441 in assay [1]; 0.16 in assay [2]; -0.121 in [3]; 0.505 in [4]; 0.34 in assay [5]; 0.416 in assay [6]. Also, the composite z-score in [7] was 0.858; in [9], 0.16; in assay [10], 0.007; in [11] it was 0.365; in assay [15], 2.14; in [17], -0.148. Also, the composite z-score in [18] is 0.0857; in assay [19], -0.209; in assay [20], -0.148. For the same compound, the z-score was -0.544 (inactive) in [8]; 0.282 (inactive) in [12]; -0.117 (inactive) in [13]; -0.135 (inactive) in assay [14]; 0.234 (inactive) in assay [16].
